Reference: PubChem BioAssay (NCATS)
Results filed as inconclusive are left out. Unmarked numbers belong to inactive results. Activity calls are given as the source filed them. The call rests on the fitted dose curve; in most records, active means well fitted inhibition curve with a large enough effect; inconclusive means small, poorly fitted or top-dose-only effect; inactive means flat fitted curve, though single readings scatter.

These molecules were tested on Zika virus NS2B-NS3 protease (assay: Primary screen GU AMC qHTS for Zika virus inhibitors (AID 1347154;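 further: 0% = no-inhibitor control and -100% = no-enzyme control; nearly all actives have a fitted effect of over 70% in size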)). Details: Zika NS2B-NS3 unlinked protease, AMC fluorogenic substrate; series mostly up to 54.1 µM; activity change, negative = inhibition: at the top concentration.
Summary of the method: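 Unlinked Zika NS2B hydrophilic domain–NS3 protease complex at 25 nM in 10 mM Tris-HCl pH 8.0, 0.01% Tween 20, with an AMC peptide substrate. Fluorescence change (340/450 nm) over 15 min at room temperature, normalized to controls, fitted to 4-parameter Hill.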

| SMILES | activity change, negative = inhibition | Potency |
| --- | --- | --- |
| CCN(CCCCOC(=O)c1ccc(OC)c(OC)c1)C(C)Cc1ccc(OC)cc1 (centres undefined) | -3.38% | – |
| COc1cc2c(cc1OC)[C@@H]1CC(=O)[C@@H](CC(C)C)CN1CC2 | – | inactive |
| Cc1c(C(N)=O)cc([N+](=O)[O-])cc1[N+](=O)[O-] | 0.385% | – |
| O=C(N/N=C/c1ccccc1O)c1ccncc1 | -4.13% | – |
| CC(C)NC[C@@H](O)COc1cccc2ccccc12 | – | inactive |
| CN1CCC(=C2c3ccccc3Sc3ccccc32)CC1 | -2.58% | – |
| C[C@@H](CN(C)C)CN1c2ccccc2Sc2ccccc21 | -2.91% | – |
| CCOC(=O)[C@H](CCc1ccccc1)N[C@@H](C)C(=O)N1Cc2ccccc2C[C@H]1C(=O)O | 2.48% | – |
| Cc1cc(O)c(C(C)C)cc1Cl | -10.6% | – |
| CC(=O)N/N=C/c1ccc([N+](=O)[O-])o1 | 0.683% | – |
| C=C1C(=C/C=C2\CCC[C@]3(C)[C@@H]([C@H](C)/C=C/[C@@H](O)C4CC4)CC[C@@H]23)C[C@@H](O)C[C@@H]1O | -9.52% | – |
| COc1ccc(/C=C/C(=O)c2ccc(OC)cc2OC)cc1 | -18.2% | – |
| CC(C)=CCC1C(=O)N(c2ccccc2)N(c2ccccc2)C1=O | -6.09% | – |
| Cc1c(C)n(CCN(C)C)c2ccc(C(=O)OCCN(C)C)cc12 | -5.8% | – |
| CCOc1ccc(NC(=O)CC(C)O)cc1 (centres undefined) | -4.45% | – |
| CCCOC(C(=O)OC1CCN(C)CC1)(c1ccccc1)c1ccccc1 | 2.43% | – |
| C=C(CC)C(=O)c1ccc(OCC(=O)O)c(Cl)c1Cl | 2.43% | – |
| CC(=O)OCC(=O)[C@@]12N=C(C)O[C@@H]1C[C@H]1[C@@H]3CCC4=CC(=O)C=C[C@]4(C)[C@H]3[C@@H](O)C[C@@]12C | -1.52% | – |
| O=C(CCN1CCC(c2ccccc2)C1)c1ccc2c(c1)OCCO2 (centres undefined) | 1.26% | – |
